Compounds without any hit were thinned out: in the full panel of roughly 83,000, 20% have a hit.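 Testing used 96-well plates and a 48-hour single-concentration exposure. Example: -40 means 40% of the starting cells died.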 A number with no mark means an inactive call. Calls of active or inactive are those of the source.

Growth data for 40 compounds are collected here from PubChem BioAssay (NCI).

This assay deals with SK-MEL-2 melanoma. Nature of the assay: NCI-60 one-dose screen, 48 h (100 = growth as untreated, 0 = no growth, -100 = all killed). Particulars: 10 µM unless noted. The protocol: Growth inhibition of the SK-MEL-2 human tumor cell line is measured as a screen for anti-cancer activity. Cells are grown in 96 well plates and exposed to the test compound for 48 hours. Compounds are tested at a single concentration, which is 10^-5 M for most compounds. The reported endpoint is percent growth (GI% or GIPRCNT), where numbers from 0 - 100% represent growth inhibition, and numbers from -100% - 0 represent cell death. For example, a value of 40 represents 60% growth inhibition. A value of 0 means no net growth occurred over the course of the experiment. A value of -40 indicates 40% of cells at the beginning of the experiment died by the end of the experiment. A value of -100 means all cells are dead at the end of the experiment.
NCI-60 Human Tumor Cell Lines Screen was performed using the standard one-dose NCI protocol, which is described in more detail at https://dtp.cancer.gov/discovery_development/nci-60/default.htm.
Compounds with GIPRCNT values below 10 were considered active. Activity score was based on GIPRCNT using the following formula: […]
Score is 0 for GIPRCNT values of 100 or above, 50 for GIPRCNT values of 0, and 100 for GIPRCNT values of -100.
Take `N/C(=N\C(N)=N\c1nc2ccccc2s1)c1ccncc1`: the growth is 41%. The same measure for `COc1cc2c(cc1OCCCN1CCN(CCCn3c4ccccc4c4ccccc43)CC1)N=C[C@@H]1CCCN1C2=O`: -78.1% (active). The same measure for `Cc1ccc(-c2cc3nc(C(Cl)Cl)nc(-c4cccnc4)n3n2)cc1`: 77.8%; for `COc1cc(-c2nn(-c3cccc(NC(=O)c4cccc(C(F)(F)F)c4)c3)cc2-c2ccncc2)ccc1Cl`: -38.6% (active); for `Cc1[nH]c2ccc(F)cc2c1CCNC(=O)C1CCN(C(=O)c2ccccc2)C1` (stereo not given): 113% [25 µM]. The result for `COc1cc(/C=C/C(=O)c2cccc(-n3cc(-c4cc(OC)c(OC)c(OC)c4)[nH]c3=O)c2)cc(OC)c1OC` reads -2.34% (active). `CCCOC(=O)n1cccc1`: the growth was 118%.

On to `Cc1ccc(-c2cc3nc(-c4ccccc4)nc(C(Cl)Cl)n3n2)cc1`, for which the growth is 26.7%. The same measure for `O=[N+]([O-])c1ccc(OCCCOc2ccccc2)cc1`: 102%; for `O=S(=O)(NCCNc1nccc(-c2c(-c3cccc(O)c3)nc3sccn23)n1)c1ccc(F)cc1`: 41.7%. The result for `COc1ccc(-n2c(-c3ccccc3)c(-c3ccccc3)c3c(SCC(=O)N/N=C/c4ccc(Cl)cc4)ncnc32)cc1` reads 107%; that for `C=C(C)[C@@H]1CC[C@]2(C(=O)O)CC[C@]3(C)[C@H](CC[C@@H]4[C@@]5(C)C[C@@H](CC#Cc6ccc(C(F)(F)F)cc6)[C@H](O)C(C)(C)[C@@H]5CC[C@]43C)[C@@H]12`, -27% (active); that for `CN1CCN(Cc2ccc(NC(=O)c3cncc(C#Cc4cnc(N)c5ccncc45)c3)cc2C(F)(F)F)CC1`, -25.2% (active). Take `O=C(Nc1ccc(Cl)c(Cl)c1)NS(=O)(=O)c1cnccc1Oc1ccc(F)cc1`: the growth is 64.3%. The same measure for `O=c1[nH]c2ccc(Br)cc2c2c1C(c1ccc(Cl)cc1)c1c(ncn3nc(-c4ccco4)nc13)O2` (stereo not given): 89.1%; for `COc1cc(-c2nn(-c3cccc(NC(=O)Nc4cc(C(F)(F)F)cc(C(F)(F)F)c4)c3)cc2-c2ccncc2)ccc1Cl`: -52.1% (active).

As for `O=C(NNC(=O)N1c2ccccc2C=Cc2ccccc21)c1ccc2ccccc2c1`, the growth is 98.5%.

In the case of `COc1cc(-c2nn(-c3cccc(NC(=O)c4ccc(N5CCOCC5)c(C(F)(F)F)c4)c3)cc2-c2ccncc2)ccc1Cl`, the growth was -8.84% (active). In the case of `CC(C)CC1NC(C)(C)CO1` (stereo not given), the growth is 113%. With `CCN(CC)c1ccc(CNc2ccnc3ccccc23)cc1`, the growth is 79.3%. As for `CN1CCN(Cc2ccc(NC(=O)c3cncc(C#Cc4cnc(N)c5cnccc45)c3)cc2C(F)(F)F)CC1`, the growth was -65.4% (active).

Regarding `CCN(CC)CCC(CNc1ccnc2cc(Cl)ccc12)c1ccccc1` (stereo not given), the growth is 56.2%. The result for `O=c1[nH]c(Nc2ccc(S(=O)(=O)O)cc2)nc2nc(Nc3ccc(NC(=S)Nc4ccccc4)cc3)nc(-c3ccc(O)cc3O)c12` reads 101%; that for `Cc1ccc(-c2cc3nc(C(Cl)Cl)nc(-c4ccccc4C)n3n2)cc1`, 94.5%. For `CCCCCCCCCCCCNC(=O)[C@H]1CSC(c2ccsc2)N1` (stereo not given in full), the growth was -91% (active). Consider `CCCCCCCCCCCCNC(=O)[C@H]1CSC(c2cc3ccccc3s2)N1` (stereo not given in full), for which the growth is -45.7% (active). The result for `CC(=O)Nc1ccc(/C=C/C(=O)c2ccccc2)cc1` reads 107%.

Take `O=C1c2ccccc2-c2ccccc2C1(Cl)Cl`: the growth is -71% (active). `CN(C)c1cccc2c(S(=O)(=O)/N=C(\N)Nc3nc4ccccc4s3)cccc12`: the growth was 15.3%.

As for `COc1ccc2c(c1)OC1=C(C(=O)OC1)C2c1cc(OC)c2c(c1)OCO2` (stereo not given), the growth is 43.2%. The same measure for `COP(=O)(OC)/C(=N\NS(=O)(=O)c1ccc(C)cc1)c1ccccc1`: 110%; for `ClC(Cl)c1nc(-c2ccccc2)nc2cc(-c3ccccc3)nn12`: 103%. With `COc1ccc(-c2nc3sccn3c2/C=C/C(=O)c2cc(F)cc(F)c2)cc1`, the growth was 74.7%.

As to `COc1ccc(C2=Nn3c(nnc3-n3nc(C)cc3C)SC2)cc1`, the growth is 16.8%.

As for `CC(C)c1ccc2occ(C=C3C(=O)NC(=O)NC3=O)c(=O)c2c1`, the growth was 93.5%. `CC[N+](CC)=c1cc2oc3cc(N(C)C)ccc3nc-2cc1C`: the growth is 19.4%. On to `CC(C)C(C(=O)NCCN1CCOCC1)N1C(=O)/C(=C/c2ccc(Br)cc2)SC1=S` (stereo not given), for which the growth is 93.9%. The same measure for `CC(C)CSc1nc(NN)c(C#N)c(-c2ccc(F)cc2)n1`: 67.9%; for `O=c1[nH]c(NCc2ccccc2)nc2nc(Nc3ccc(NC(=S)Nc4ccccc4)cc3)nc(-c3ccc(O)cc3O)c12`: 97.5%.

As to `O=C(Nc1ccc(NCCN2CCOCC2)nc1)c1ccc([N+](=O)[O-])cc1`, the growth was 108%.
